TEAD-YAP inh: TEAD-YAP interaction inhibition; hit rate 1.4% among 640,000; inhibition, % at 9.12 µM; HEK-TIYL cells, TEAD-Gal4/YAP UAS-luciferase luminescence; in the data active = inhibition above about 32%;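 also: 0% = median of test compound wells and 100% = reference inhibitor wells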
FBW7 act: activators of human E3 ligase FBW7; Q969H0; AlphaScreen FBW7–phospho-cyclin E peptide binding, activator screen; AID 1259310; hit rate 0.13% among 650,000; normalized activity (activation), % at 26.1 µM; in the data active = normalized activity above about 1.9%;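 also: purified mutant Fbw7 with reduced substrate affinity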
GPR151 activ: activators of human GPR151; Q8TDV0; PathHunter beta-arrestin GPR151 cells, luminescence; activation, % at 11.2 µM; hit rate 1% among 650,000; in the data active = activation above about 4.9%;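 also: 0% = median of compound wells and 100% = cells with positive control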
Target sequence (Q8TDV0 whole entry, looked up): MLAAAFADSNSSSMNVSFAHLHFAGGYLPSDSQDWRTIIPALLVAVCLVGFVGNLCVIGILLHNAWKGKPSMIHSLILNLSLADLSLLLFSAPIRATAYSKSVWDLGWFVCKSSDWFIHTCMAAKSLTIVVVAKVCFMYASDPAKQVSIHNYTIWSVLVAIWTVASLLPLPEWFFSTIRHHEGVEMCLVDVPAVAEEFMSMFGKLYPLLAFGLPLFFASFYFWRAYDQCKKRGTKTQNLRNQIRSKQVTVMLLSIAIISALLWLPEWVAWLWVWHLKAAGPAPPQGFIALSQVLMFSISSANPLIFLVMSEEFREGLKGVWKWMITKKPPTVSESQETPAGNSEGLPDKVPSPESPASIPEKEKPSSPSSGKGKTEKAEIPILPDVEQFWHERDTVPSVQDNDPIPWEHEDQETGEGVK
MITF primary: inhibitors of human MITF; O75030; AlphaScreen MITF homodimerization, bead proximity signal; inhibition, % at 2.6 µM; hit rate 0.91% among 650,000; AID 1259374; in the data active = inhibition above about 50%;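 also: 0% = vehicle wells with protein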
MITF inh conf: confirmation of human MITF inhibitors; shares compounds with MITF primary; AlphaScreen MITF homodimerization, biotin/His-MITF beads; inhibition, % at 2.6 µM; hit rate 16% among 4,700; AID 1259372;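 active = inhibition above a cutoff derived from the DMSO control wells, cut at about 28% in these data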;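 also: 0% = MITF dimer wells with DMSO only; inhibitors lower the bead chemiluminescence by keeping MITF from dimerizing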
AS interf DR: optically interferes with AlphaScreen signal in dose response. shares compounds with MITF primary. IC50, µM. AlphaScreen optical interference counterscreen, cell-free. hit rate 6% among 480. AID 1259373; call rule not given here
AS interf ctr: AlphaScreen optical interference, counter-screen; shares compounds with MITF primary; AID 1259376; inhibition, % at 2.6 µM; LysRS AlphaScreen counterscreen, signal interference, triplicate; hit rate 7.6% among 4,700;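 active = inhibition above a cutoff derived from the DMSO control wells, cut at about 30% in these data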
The depositor's hits bear a star; / = no result shown. In the library only some 3.4% were active in any assay of this set; here they are far more common.

SMILES	TEAD-YAP inh	FBW7 act	GPR151 activ	MITF primary	MITF inh conf	AS interf ctr	others
COc1ccc(/C=N/Nc2nnc(C)c(=O)[nH]2)cc1	-5	0	-1	-11	/	/
O=C(CCc1nnc(CCC2CCCCC2)o1)NCCc1cn2cccnc2n1	0	0	0	-2	/	/
O=C(NC1CCN(Cc2ccccc2)CC1)c1cccc(Nc2ccc3ncccc3c2)c1	6	0	2	2	/	/
O=C(CC1Nc2ccccc2NC1=O)Nc1cccc(Cl)c1 (stereo not given)	4	0	1	65*	2	-11
COCCN(CCOC)S(=O)(=O)c1ccc(C(=O)Nc2nnc(-c3ccc(F)cc3)s2)cc1	-1	0	0	-9	/	/
COc1cc(CN2CCN(c3ccccc3)CC2)cc([N+](=O)[O-])c1O	7	0	-1	52*	0	1
Cc1ccc(/C(C#N)=C\c2ccco2)cc1	-40	0	-1	56*	42*	1	AS interf DR=>6.5
OC1CCN(c2cc(-c3cccnc3)nc(-c3ccccc3)n2)CC1	12	0	-1	71*	5	12
O=C(Nc1nc(-c2ccc(F)cc2)cs1)c1cc2cc(Br)cc(Br)c2oc1=O	3	0	-1	100*	2	-9
Cc1cc(=O)oc2cc(OCc3ccc(C(=O)NNC(=O)c4ccccc4)cc3)ccc12	1	0	-1	6	/	/
NNC(=O)c1cc(-c2ccc(Cl)cc2)n[nH]1	-12	0	1	56*	-2	-3
COCCCn1c(C)c(C)n2c3c(=O)n(C)c(=O)n(C)c3nc12	16	0	-2	16	/	/
CCOC(=O)c1cnc2c(Cl)cccc2c1Nc1ccc2c(c1)OCCO2	-4	0	3	5	/	/
N#Cc1ccc(C2Nc3cc(Cl)c(S(N)(=O)=O)cc3S(=O)(=O)N2)cc1 (stereo not given)	-6	0	1	-3	/	/
COc1ccc(NC(=O)c2ccc3c(c2)C(=O)N(c2ccccc2)C3=O)c([N+](=O)[O-])c1	-11	0	-2	-3	/	/
CCC(C)NS(=O)(=O)c1ccc(NC(=O)CN2CCOCC2)cc1 (stereo not given)	-8	0	0	54*	3	17
O=[N+]([O-])c1ccccc1CN1CCC(N2CCCC2)CC1	-10	0	0	57*	10	2
COc1cc(/C=C2\N=C(c3ccc(F)cc3)OC2=O)ccc1OCc1ccccc1Cl	-2	0	1	73*	2	16
Cc1ncc(CO)c(/C=N/NC(=S)Nc2ccc(Cl)cc2)c1O	9	0	0	64*	-15	21
COc1cc(CN2CCN(Cc3cc(OC)c(OC)c(OC)c3)CC2)c([N+](=O)[O-])cc1OC	-4	0	0	58*	15	18
Cc1cccc(N2CCN(C(=O)c3cc(S(=O)(=O)N4CCOCC4)ccc3F)CC2)c1C	10	1	-1	14	/	/
CCCCNS(=O)(=O)c1ccc(S(=O)(=O)NC(C)c2cccs2)cc1 (stereo not given)	4	0	1	56*	6	6
CSCC(=O)NCC1Cc2cc(F)cc(-c3ccc(C(C)=O)s3)c2O1 (stereo not given)	4	0	-1	3	/	/
Cc1ccccc1NC(=O)Nc1ccnn1C1CCN(Cc2cc(Cl)ccc2O)CC1	8	0	1	1	/	/
COc1ccc(N2CCN(C(c3nnnn3Cc3ccccc3)C(C)C)CC2)cc1 (stereo not given)	6	0	0	-3	/	/
SMILES	TEAD-YAP inh	FBW7 act	GPR151 activ	MITF primary	MITF inh conf	AS interf ctr	others
CC(C)NC(=O)C1CCN(Cc2ccc(C(F)(F)F)cc2)CC1	1	1	-1	52*	-5	-5
COc1ccc(NC(=O)c2nccnc2C(=O)O)cc1	7	0	0	17	/	/
CC1CCCC(N2CCN(Cc3cccc(Cl)c3)CC2)C1 (stereo not given)	-5	0	1	67*	1	-6
CC1CCN(CC(=O)Nc2ccccc2N2CCOCC2)CC1	5	0	-1	69*	1	17
CCOc1cccc2c1OC(c1cccc(F)c1)N1N=C(c3cccc(OC)c3)CC21 (stereo not given)	6	0	-1	-2	/	/
CCOC(=O)c1ccc(OCC(O)CN2CCCC2)cc1 (stereo not given)	-3	0	4	52*	10	8
O=C(c1ccc(F)cc1)N1CCN(Cc2ccc(Br)cc2)CC1	12	0	1	62*	7	15
FC(F)(F)c1ccc(Cn2cnc3c(NCc4nc5ccccc5[nH]4)nc(Nc4ccc(C(F)(F)F)cc4)nc32)cc1	0	0	2	9	/	/
CCCCN1CCN(c2ccc(C(F)(F)F)cn2)C1=O	-27	0	5	5	/	/
Cc1ccc(S(=O)(=O)N2CCN(C(C)CC(=O)O)CC2)cc1 (stereo not given)	-15	0	-1	65*	-3	0
COc1cc(Nc2ccc(NC(=O)c3cccc(F)c3)cc2)nc(C)n1	15	0	1	57*	-5	-6
Cc1cccc(NC(=O)C(=O)NC2CCCC2)c1	19	0	-4	-3	/	/
O=C(c1ccc(F)cc1)N1CCN(Cc2ccncc2)CC1	-5	0	0	63*	10	-7
Cc1ccc(C2=CC(c3ccc(C)cc3)n3ncnc3N2)cc1 (stereo not given)	-45	0	-1	-6	/	/
CCN1CCCC1CNC(=O)c1cc2c(=O)n(C)c3cc(Cl)ccc3c2s1 (stereo not given)	0	0	-1	12	/	/
CCOc1ncccc1C(=O)OCC(=O)Nc1oc(-c2ccco2)c(-c2ccco2)c1C#N	2	0	-1	71*	72*	5	AS interf DR=>6.4
O=C1CCCC2=C1C(c1ccc([N+](=O)[O-])o1)C1=C(CCCC1=O)O2	-7	0	0	67*	62*	8	AS interf DR=>7.1
CC(NC(=O)CN(C)C1CCN(C)CC1)c1ccccc1 (stereo not given)	0	0	2	59*	-6	-6
COc1ccc(C2CC(c3ccc(Br)cc3)=NN2C(=O)CSc2nnc(CNC(=O)c3ccccc3OC)n2C)cc1 (stereo not given)	15	0	1	5	/	/
CC1CC(C)(C)N(C(=O)CN2CCN(C)CC2)c2ccccc21 (stereo not given)	12	1	-2	81*	5	14
CCC(C)n1c(SCc2ccccc2F)nc2ccsc2c1=O (stereo not given)	-6	0	0	7	/	/
NC(=O)c1ccc(N=Cc2cc3c(cc2[N+](=O)[O-])OCO3)cc1	-6	0	-1	58*	76*	9	AS interf DR=>6.5
O=C(c1cccc2ccccc12)N1CCN(Cc2nc3ccccc3[nH]2)CC1	10	0	2	59*	-2	13
CCOc1ccc2c(c1)-c1c(ssc1=Nc1ccccc1OCC)C(C)(C)N2	-6	1	0	32	/	/
CC1=N/C(=C/c2ccc([N+](=O)[O-])cc2)C(=O)N1c1cc(Cl)ccc1Cl	-9	0	-1	19	/	/
CCCCC[C@@H](O)/C=C/[C@H]1C(=O)C[C@H](O)[C@@H]1C/C=C\CCCC(=O)O	/	/	5	0	/	/
CCc1ccc(CN2CCN(C3CCN(Cc4ccccc4)CC3)CC2)cc1	6	0	-1	55*	-9	0
Cc1csc(-c2cc3ccccc3oc2=O)n1	-25	0	-7	67*	13	10
Clc1cccc(CN2CCN(C3CCCCCC3)CC2)c1	1	0	-1	69*	-5	-6
